Structures are written as SMILES.

Some test systems named below: FGFR1; FGFR2; FGFR3; FGFR4; FGR; FLT1; FLT3-autoinhibited; FLT3; FLT4; FRK; FYN; GAK; GRK1; GRK4; GRK7; GSK3A; GSK3B.
Settings in all cases: concentration: 1 μM, replicates: in singlicate; n = 1
In another assay the test system is T1, GCN2(Kin.Dom.2,S808G).
T1 construct: gene EIF2AK4

A further assay has as its system T2, GRK2.
T2 construct: gene ADRBK1

A further assay deals with T3, GRK3.
T3 construct: gene ADRBK2
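Also: KINOMEscan kinase panel screen.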

As for `Nc1ncc(-c2ccc3nccc(-c4ccncc4)c3c2)cc1S(=O)(=O)N1CCOCC1` [GSK1627798], the “%Inh” value with FGFR1 is reported as 0%; in the assay on FGFR2 it was 0%; with FGFR3, 6%; in the assay with FGFR4, 0%; in the assay on FGR, 24%; with FLT1 it was 22%. In addition, the “%Inh” value turned out to be 0% with FLT3-autoinhibited; 0% with FLT3; 0% in the assay with FLT4; 8% in the assay on FRK; 14% with FYN; 6% with GAK. Moreover, the “%Inh” value amounted to 3% with GCN2(Kin.Dom.2,S808G); 1% in the assay on GRK1; 0% in the assay on GRK2; 17% in the assay with GRK3; 1% in the assay with GRK4; 0% in the assay with GRK7. Besides, the entries for the “%Inh” value in the assay with GSK3A and in the assay on GSK3B were 1% and 3%, respectively.

`COc1cc(Nc2ncc3c(C)nc(-c4cc5ccccc5[nH]4)n3n2)cc(OC)c1OC` [GW869516]: the “%Inh” value in the assay with FGFR1 is listed as 35%; in the assay on FGFR2, 21%; in the assay on FGFR3, 30%; with FGFR4, 15%; in the assay on FGR, 40%; in the assay on FLT1 it was 23%. Moreover, the “%Inh” value in the assay on FLT3-autoinhibited is given as 75%; with FLT3 it was 96.3%; in the assay on FLT4, 1%; in the assay on FRK it was 39%; in the assay on FYN, 30%; in the assay on GAK it was 34%. Moreover, the “%Inh” value was 88% in the assay with GCN2(Kin.Dom.2,S808G); 0% in the assay on GRK1; 0% with GRK2; 0% in the assay with GRK3; 19% with GRK4; 0% in the assay with GRK7. Also, the “%Inh” value with GSK3A and in the assay with GSK3B was 0% each time.

Take `CCc1ccc(-c2ccc3c(c2)-c2c(cnn2C)S(=O)(=O)N3C)cc1`: the “%Inh” value in the assay with FGFR1 came to 3%; in the assay with FGFR2 it was 0%; in the assay with FGFR3, 0%; in the assay on FGFR4, 0%; with FGR, 0%; with FLT1, 0%. In addition, the “%Inh” value in the assay with FLT3-autoinhibited is 9%; in the assay with FLT3, 0%; in the assay on FLT4 it was 0%; in the assay on FRK, 0%; in the assay with FYN, 3%; with GAK, 8%. Besides, the “%Inh” value with GCN2(Kin.Dom.2,S808G) is recorded as 16%; in the assay with GRK1 it was 11%; in the assay with GRK2, 0%; in the assay on GRK3 it was 0%; in the assay on GRK4 it was 16%; with GRK7, 0%. For the same compound, the “%Inh” value stood at 0% in the assay on GSK3A and 13% in the assay with GSK3B.

Turning to `CC(=O)N1CCN(c2ccc(Nc3nccc(-c4sc(C(C)C)nc4-c4cccc(NS(=O)(=O)c5cccc(Cl)c5)c4)n3)cn2)CC1` [GSK1660437], the “%Inh” value is on record as 20% in the assay on FGFR1; 0% with FGFR2; 7% in the assay on FGFR3; 0% in the assay on FGFR4; 78% in the assay on FGR; 81% in the assay with FLT1. The “%Inh” value with FLT3-autoinhibited is recorded as 9%; in the assay with FLT3, 33%; in the assay with FLT4, 82%; in the assay with FRK, 70%; in the assay on FYN it was 73%; in the assay with GAK it was 90.9%. Besides, the “%Inh” value with GCN2(Kin.Dom.2,S808G) is on record as 100%; with GRK1, 0%; in the assay with GRK2 it was 12%; in the assay with GRK3, 0%; with GRK4, 30%; in the assay on GRK7, 0%. Moreover, the “%Inh” value in the assay with GSK3A came out at 12%; in the assay with GSK3B, 10%.

On to `Cn1cc(-c2ccc3c(c2)CCN3C(=O)Cc2cccc(F)c2)c2c(N)ncnc21` [GSK2603358], for which the “%Inh” value in the assay with FGFR1 came out at 0%; with FGFR2, 0%; in the assay on FGFR3, 0%; in the assay with FGFR4, 0%; with FGR it was 46%; in the assay with FLT1, 63%. The “%Inh” value with FLT3-autoinhibited is recorded as 0%; with FLT3, 66%; in the assay with FLT4, 6%; in the assay with FRK, 0%; with FYN it was 0%; with GAK, 16%. For the same compound, the “%Inh” value in the assay on GCN2(Kin.Dom.2,S808G) turned out to be 33%; with GRK1 it was 0%; in the assay on GRK2, 0%; in the assay on GRK3 it was 36%; in the assay with GRK4, 0%; with GRK7 it was 0%. In addition, the “%Inh” value with GSK3A was determined as 4%; with GSK3B, 12%.

Take `CN1CCN(Cc2cccc(-c3ccc4c(Nc5ccc(Oc6ccccc6)cc5)ccnc4c3)c2)CC1` [GW578342]: the “%Inh” value is reported as 22% in the assay on FGFR1; 0% in the assay with FGFR2; 17% with FGFR3; 0% with FGFR4; 92.4% in the assay with FGR; 45% in the assay with FLT1. Moreover, the “%Inh” value in the assay on FLT3-autoinhibited was 36%; in the assay on FLT3, 93.2%; in the assay on FLT4 it was 43%; in the assay with FRK, 19%; with FYN, 83%; in the assay with GAK, 3%. The “%Inh” value in the assay on GCN2(Kin.Dom.2,S808G) is given as 0%; in the assay with GRK1 it was 1%; in the assay with GRK2, 2%; in the assay with GRK3, 37%; in the assay with GRK4, 0%; in the assay with GRK7, 0%. The “%Inh” value turned out to be 16% with GSK3A and 0% with GSK3B.

For `c1ccc(-c2n[nH]cc2Nc2ccnc3ccccc23)nc1` [GW694077], the “%Inh” value turned out to be 0% with FGFR1; 0% in the assay on FGFR2; 0% with FGFR3; 0% in the assay with FGFR4; 10% with FGR; 26% in the assay with FLT1. The “%Inh” value turned out to be 8% in the assay on FLT3-autoinhibited; 12% in the assay with FLT3; 11% in the assay on FLT4; 0% in the assay on FRK; 36% with FYN; 100% with GAK. Moreover, the “%Inh” value was 0% in the assay on GCN2(Kin.Dom.2,S808G); 7% with GRK1; 0% in the assay with GRK2; 33% with GRK3; 81% in the assay with GRK4; 0% in the assay on GRK7. Besides, the “%Inh” value with GSK3A was determined as 0%; in the assay with GSK3B it was 7%.

`Clc1ccc(-c2nn3ncccc3c2-c2ccnc(Nc3ccc4c(c3)OCCO4)n2)cc1` [GW829116]: the “%Inh” value with FGFR1 is recorded as 0%; in the assay on FGFR2, 0%; in the assay with FGFR3, 0%; in the assay on FGFR4, 0%; in the assay with FGR, 75%; in the assay on FLT1 it was 54%. Further, the “%Inh” value with FLT3-autoinhibited was found to be 0%; in the assay on FLT3 it was 59%; in the assay with FLT4, 35%; in the assay with FRK, 0%; with FYN, 0%; in the assay with GAK, 68%. Besides, the “%Inh” value in the assay on GCN2(Kin.Dom.2,S808G) came to 6%; with GRK1, 0%; in the assay on GRK2, 0%; in the assay on GRK3 it was 0%; in the assay with GRK4 it was 0%; in the assay on GRK7, 0%. The “%Inh” value turned out to be 24% with GSK3A and 0% with GSK3B.

With `FC(F)(F)c1ccc(/C=C/c2cncnc2Nc2ccc3[nH]c(Cc4ccccc4)nc3c2)cc1` [GW709199], the “%Inh” value with FGFR1 was 20%; with FGFR2, 0%; in the assay with FGFR3 it was 0%; in the assay with FGFR4 it was 4%; in the assay with FGR it was 34%; in the assay on FLT1, 12%. Moreover, the “%Inh” value in the assay on FLT3-autoinhibited is 0%; in the assay on FLT3 it was 19%; in the assay on FLT4 it was 0%; in the assay with FRK it was 10%; with FYN, 10%; in the assay on GAK, 0%. Also, the “%Inh” value in the assay on GCN2(Kin.Dom.2,S808G) is listed as 0%; in the assay with GRK1 it was 11%; with GRK2, 0%; in the assay with GRK3 it was 0%; with GRK4, 18%; in the assay with GRK7, 0%. Also, the “%Inh” value with GSK3A is given as 39%; with GSK3B, 0%.

For the compound `Cc1ccc(C(=O)Nc2ccc(Nc3ccnc4cc(-c5nccs5)ccc34)cc2O)cc1.Cl` [GW494702], the “%Inh” value in the assay on FGFR1 stood at 0%; with FGFR2, 35%; with FGFR3 it was 13%; with FGFR4 it was 0%; with FGR, 73%; in the assay on FLT1, 14%. For the same compound, the “%Inh” value in the assay on FLT3-autoinhibited is on record as 0%; in the assay with FLT3 it was 14%; in the assay on FLT4, 0%; in the assay on FRK, 67%; in the assay on FYN it was 25%; in the assay with GAK, 10%. The “%Inh” value amounted to 0% in the assay on GCN2(Kin.Dom.2,S808G); 17% in the assay on GRK1; 0% in the assay with GRK2; 41% in the assay on GRK3; 17% in the assay with GRK4; 0% in the assay with GRK7. Also, the “%Inh” value in the assay with GSK3A is given as 0%; in the assay on GSK3B, 7%.

Values taken from paper PMC5540273 (PLoS ONE, 2017).
